Measured values taken from PubChem BioAssay (Tox21).
Inconclusive results are not listed. Activity calls are given as the source filed them. Calls follow the shape of the dose curve; as a rule, active = well fitted inhibition curve with a large enough effect in the repeat runs; inconclusive = weak or mixed curves; inactive = no such curve, though single readings can be large or run the other way.
% is scaled to controls: 0 for no effect and ±100 for the full control effect; potency is read from the fitted curve at half-maximal effect.

What follows are molecules tested against Cytochrome P450 2D6 (Homo sapiens) (UniProt P10635) (assay: Cytochrome P450 Family 2 Subfamily D Member 6 (CYP2D6) small molecule antagonists: luciferase reporter qHTS assay (AID 1671196; also: nearly all actives have a fitted effect of over 50% in size)). Conditions: P450-Glo CYP2D6 enzyme assay, luciferin luminescence, 1 h; series mostly up to 115 µM; activity change, negative = inhibition: at the top concentration.
Cytochrome P450 2D6 (Homo sapiens), sequence (P10635 whole entry, looked up): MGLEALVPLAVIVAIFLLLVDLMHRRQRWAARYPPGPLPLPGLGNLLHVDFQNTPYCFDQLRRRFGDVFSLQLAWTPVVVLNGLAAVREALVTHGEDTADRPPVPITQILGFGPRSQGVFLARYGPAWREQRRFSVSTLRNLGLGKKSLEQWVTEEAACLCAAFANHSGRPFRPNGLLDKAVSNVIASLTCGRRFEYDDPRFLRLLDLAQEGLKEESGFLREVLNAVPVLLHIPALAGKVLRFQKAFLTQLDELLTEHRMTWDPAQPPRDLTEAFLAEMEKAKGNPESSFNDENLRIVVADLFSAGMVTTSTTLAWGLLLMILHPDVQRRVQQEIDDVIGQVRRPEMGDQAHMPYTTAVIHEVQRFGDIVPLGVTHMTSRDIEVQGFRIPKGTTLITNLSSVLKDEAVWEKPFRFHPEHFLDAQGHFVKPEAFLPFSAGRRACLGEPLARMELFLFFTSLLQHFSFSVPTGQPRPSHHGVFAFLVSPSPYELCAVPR
Method in brief: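 Inhibition of CYP2D6 was gauged by loss of luminescence, since light produced tracks the luciferin generated from a proluciferin substrate. A 10 min room-temperature preincubation preceded 1 h NADPH-supported turnover.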
In the case of `O=C(O)c1cccc(-c2noc(-c3ccccc3F)n2)c1`, the Potency is reported as 3.47 µM (active). For `CCCCC(CC)COP(=O)(O)O` (stereo unspecified), the “activity change, negative = inhibition” value was -17.3% (inactive). For `N#CCc1ccc(Cl)cc1Cl`, the “activity change, negative = inhibition” value was -25.4% (inactive). With `CCCCCCCCCCCCCCN(CCO)CCO` the Potency was 7.96 µM (active). With `COC(=O)C1=C(C)NC(C)=C(C(=O)O[C@@H]2CCCN(Cc3ccccc3)C2)[C@@H]1c1cccc([N+](=O)[O-])c1` the Potency was 15.5 µM (active). In the case of `C[C@@H](O[C@H]1OCCN(Cc2n[nH]c(=O)[nH]2)[C@H]1c1ccc(F)cc1)c1cc(C(F)(F)F)cc(C(F)(F)F)c1`, the Potency is reported as 19.5 µM (active). With `c1cc(N(CC2CO2)CC2CO2)ccc1Cc1ccc(N(CC2CO2)CC2CO2)cc1` (stereo unspecified) the “activity change, negative = inhibition” value was -62.9% (inactive). For `NCCNCCO`, the Potency was 28.6 µM (active). For `CC(C)=CC(=O)C=C(C)C`, the “activity change, negative = inhibition” value was -1.6% (inactive). With `CC(C)=CCC/C(C)=C/CC/C(C)=C/CCC(=O)OC/C=C(\C)CCC=C(C)C` the “activity change, negative = inhibition” value was 2.68% [at 53 µM] (inactive). `O=[N+]([O-])c1ccc(O/N=C/c2cc(Br)c(O)c(Br)c2)c([N+](=O)[O-])c1` was tested, and the “activity change, negative = inhibition” value was -25.4% (inactive). In the case of `O=c1cc(-c2ccccc2)oc2ccc3ccccc3c12`, the Potency is reported as 5.64 µM (active). With `CCCCN(CCN(CCCC)C(=O)N1CCOCC1)C(=O)N1CCOCC1` the “activity change, negative = inhibition” value was -23.3% [at 53 µM] (inactive). `O=C(/C=C/c1ccccc1)OCCc1ccccc1` was tested, and the “activity change, negative = inhibition” value was -15.9% (inactive). With `CC[C@]1(O)C[C@H]2CN(CCc3c([nH]c4ccccc34)[C@@](C(=O)OC)(c3cc4c(cc3OC)N(C=O)[C@H]3[C@@](O)(C(=O)OC)[C@H](OC(C)=O)[C@]5(CC)C=CCN6CC[C@]43[C@@H]65)C2)C1` the “activity change, negative = inhibition” value was -13.7% [at 53 µM] (inactive). In the case of `COc1ccc(OC(=O)N(CC(=O)O)Cc2ccc(OCCc3nc(-c4ccccc4)oc3C)cc2)cc1`, the “activity change, negative = inhibition” value is reported as -11.9% [at 53 µM] (inactive).
